Reference: ChEMBL document CHEMBL4513152, “CO-ADD screening of Yantai University (China) compounds”
Measured potencies and affinities stand elsewhere.

What was measured:
[1] = system: Staphylococcus aureus; details: Concentration 32 ug.mL-1; ASSAY_TEST Inhibition of Bacterial Growth; detection method Absorption (OD600); MEDIA CAMHB; plate type 384well; NBS; CORNING #3640; time 18 hr
[2] = system: Escherichia coli; details: Concentration 32 ug.mL-1; ASSAY_TEST Inhibition of Bacterial Growth; detection method Absorption (OD600); MEDIA CAMHB; plate type 384well; NBS; CORNING #3640; time 18 hr

| Structure (SMILES) | Inhibition [1] | Inhibition [2] |
| --- | --- | --- |
| CC(=O)O[C@H]1C[C@@]2(C)C(C[C@@H](O)C3[C@@]4(C)CC[C@@H](OC(=O)C(N)CC(C)C)[C@@H](C)C4CC[C@@]32C)/C1=C(\CCC=C(C)C)C(=O)OCc1ccccc1 (stereo partly drawn) | -0.87% | -4.43% |
| CC(=O)O[C@H]1C[C@@]2(C)C(C[C@@H](O)C3[C@@]4(C)CC[C@@H](OC(=O)CCC(=O)OCCc5ccc(OCCO[N+](=O)[O-])cc5)[C@@H](C)C4CC[C@@]32C)/C1=C(\CCC=C(C)C)C(=O)OCc1ccccc1 (stereo partly drawn) | -0.26% | -8.83% |
| CC(=O)O[C@H]1C[C@@]2(C)C(C[C@@H](O)C3[C@@]4(C)CC[C@@H](O)[C@@H](C)C4CC[C@@]32C)/C1=C(\CCC=C(C)C)C(=O)Oc1ccc(CCO[N+](=O)[O-])cc1 (stereo partly drawn) | 23.19% | -3.14% |
| CC(=O)O[C@H]1C[C@@]2(C)C(C[C@@H](O)C3[C@@]4(C)CC[C@@H](O)[C@@H](C)C4CC[C@@]32C)/C1=C(\CCC=C(C)C)C(=O)OCc1ccccc1 (stereo partly drawn) | 36.65% | -11.95% |
| CC(=O)O[C@H]1C[C@@]2(C)C(CC(=O)C3[C@@]4(C)CC[C@@H](OC(=O)CCCCCO[N+](=O)[O-])[C@@H](C)C4CC[C@@]32C)/C1=C(\CCC=C(C)C)C(=O)OCc1ccccc1 (stereo partly drawn) | 5.71% | -2.8% |
| CC(=O)O[C@H]1C[C@@]2(C)C(C[C@@H](O)C3[C@@]4(C)CC[C@@H](OC(=O)CCC(=O)O)[C@@H](C)C4CC[C@@]32C)/C1=C(\CCC=C(C)C)C(=O)OCc1ccccc1 (stereo partly drawn) | 44.88% | 10.14% |
| CC(=O)O[C@H]1C[C@@]2(C)C(C[C@@H](O)C3[C@@]4(C)CC[C@@H](OC(=O)c5ccccc5C(=O)Nc5cccc(N)c5)[C@@H](C)C4CC[C@@]32C)/C1=C(\CCC=C(C)C)C(=O)OCc1ccccc1 (stereo partly drawn) | 1.65% | -0.14% |
| CC(=O)O[C@H]1C[C@@]2(C)C(C[C@@H](O)C3[C@@]4(C)CC[C@@H](OC(=O)C(N)C(C)C)[C@@H](C)C4CC[C@@]32C)/C1=C(\CCC=C(C)C)C(=O)OCc1ccccc1 (stereo partly drawn) | -9.9% | -10.45% |
| CC(=O)O[C@H]1C[C@@]2(C)C(C[C@@H](O)C3[C@@]4(C)CC[C@@H](OC(=O)CCCCO[N+](=O)[O-])[C@@H](C)C4CC[C@@]32C)/C1=C(\CCC=C(C)C)C(=O)OCc1ccccc1 (stereo partly drawn) | 9.5% | -4.08% |
| CC(=O)O[C@H]1C[C@@]2(C)C(CC(=O)C3[C@@]4(C)CCC(=O)[C@@H](C)C4CC[C@@]32C)/C1=C(\CCC=C(C)C)C(=O)OCc1ccccc1 (stereo partly drawn) | 29.92% | -4.11% |
| CC(=O)O[C@H]1C[C@@]2(C)C(C[C@@H](O)C3[C@@]4(C)CC[C@@H](OC(=O)CCC(=O)Oc5ccc(CCO[N+](=O)[O-])cc5)[C@@H](C)C4CC[C@@]32C)/C1=C(\CCC=C(C)C)C(=O)OCc1ccccc1 (stereo partly drawn) | -9.31% | -12.6% |
| CC(=O)O[C@H]1C[C@@]2(C)C(C[C@@H](O)C3[C@@]4(C)CC[C@@H](OC(=O)c5ccccc5C(=O)OCCc5ccc(OCCO[N+](=O)[O-])cc5)[C@@H](C)C4CC[C@@]32C)/C1=C(\CCC=C(C)C)C(=O)OCc1ccccc1 (stereo partly drawn) | 8.23% | 0.28% |
| CC(=O)O[C@H]1C[C@@]2(C)C(C[C@@H](O)C3[C@@]4(C)CC[C@@H](OC(=O)CCCCCO[N+](=O)[O-])[C@@H](C)C4CC[C@@]32C)/C1=C(\CCC=C(C)C)C(=O)OCc1ccccc1 (stereo partly drawn) | 6.22% | -6.82% |
| CC(=O)O[C@H]1C[C@@]2(C)C(C[C@@H](O)C3[C@@]4(C)CC[C@@H](OC(=O)c5ccccc5C(=O)Oc5ccc(CCO[N+](=O)[O-])cc5)[C@@H](C)C4CC[C@@]32C)/C1=C(\CCC=C(C)C)C(=O)OCc1ccccc1 (stereo partly drawn) | -1.26% | -6.53% |
| CC(=O)O[C@H]1C[C@@]2(C)C(C[C@@H](O)C3[C@@]4(C)CC[C@@H](OC(=O)C(C)N)[C@@H](C)C4CC[C@@]32C)/C1=C(\CCC=C(C)C)C(=O)OCc1ccccc1 (stereo partly drawn) | 32.79% | -12.12% |
| CC(=O)O[C@H]1C[C@@]2(C)C(C[C@@H](O)C3[C@@]4(C)CC[C@@H](O)[C@@H](C)C4CC[C@@]32C)/C1=C(\CCC=C(C)C)C(=O)On1nnc2ccccc21 (stereo partly drawn) | 73.87% | -6.08% |
| CC(=O)O[C@H]1C[C@@]2(C)C(C[C@@H](O)C3[C@@]4(C)CC[C@@H](OC(=O)c5ccccc5C(=O)Nc5ccc(N)cc5)[C@@H](C)C4CC[C@@]32C)/C1=C(\CCC=C(C)C)C(=O)OCc1ccccc1 (stereo partly drawn) | 7.06% | 1.09% |
| CC(=O)O[C@H]1C[C@@]2(C)C(CC(=O)C3[C@@]4(C)CC[C@@H](OC(=O)CCCCO[N+](=O)[O-])[C@@H](C)C4CC[C@@]32C)/C1=C(\CCC=C(C)C)C(=O)OCc1ccccc1 (stereo partly drawn) | 9.81% | -0.69% |
| CC(=O)O[C@H]1C[C@@]2(C)C(C[C@@H](O)C3[C@@]4(C)CC[C@@H](OC(=O)CO[N+](=O)[O-])[C@@H](C)C4CC[C@@]32C)/C1=C(\CCC=C(C)C)C(=O)OCc1ccccc1 (stereo partly drawn) | 5.41% | 4.14% |
